Bioassay records from PubChem.
A selection: hits, their analogues and other compounds. The true share with any hit is near 1.6%.
KCNQ2 inh: blocks the rat KCNQ2 potassium channel. CHO-K1 KCNQ2, FluxOR thallium flux, 20 min; stronger effect = lower value. O88943. hit rate 1.1% among 310,000. B-score at 10 µM;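 active = fluorescence ratio B-score at most minus 3 library SDs, with starting brightness B-score within 2 library SDs, cut at about -5.5 in these data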
KCNQ2 enhance: KCNQ2 (rat) channel potentiation | hit rate 0.54% among 310,000 | B-score at 10 µM | O88943 | CHO-K1 KCNQ2, FluxOR thallium flux fluorescence; stronger effect = higher value | AID 2239;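 active = fluorescence ratio B-score at least 3 SD of library B-scores, with initial fluorescence B-score within 3 of them, cut at about 5.3 in these data; same plate scores as AID 2156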;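 also: B-score of peak minus minimum over baseline fluorescence ratio after K+ and Tl+ stimulus; positive B-score means potentiation of KCNQ2 with more thallium influx and brighter signal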
Kir21 conf inh: confirmation of mouse Kir2.1 potassium channel inhibitors. hit rate 41% among 2,300. AID 2032. Tl flux remaining, % of negative control (stronger effect = lower value), % at 10 µM. Kir2.1-expressing cells, FluxOR thallium flux fluorescence; stronger effect = lower value. shares compounds with KCNQ2 enhance;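 active = Primary-screen hit whose thallium flux fell at least 3 control SD below untreated wells in both duplicates, with normal baseline fluorescence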;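 also: 0% = blank wells without stimulus and 100% = stimulated no-compound controls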
HEK293 ctr: alters thallium flux in parental HEK293 cells, Kir2.1 counter-screen; shares compounds with KCNQ2 enhance; FluxOR thallium flux fluorescence; 0% = unstimulated blank wells; FluxOR signal as % of negative control (100 = no effect), % at 10 µM; hit rate 19% among 2,300; AID 2105;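 active = dye signal at least 3 control SD above or below untreated wells in both duplicates, raw fluorescence within 3, either direction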;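 also: percent is based on the flux ratio of peak minus minimum fluorescence over baseline F0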
CHO-K1 Tl ctr: parental CHO-K1 activity in KCNQ2 potentiator counter-screen; activity increase over 3SD of controls, % at 10 µM; parental CHO-K1 cells, FluxOR thallium flux fluorescence; zero = vehicle mean+3SD, 100% = vehicle-minus-blank window; hit rate 43% among 1,200; shares compounds with KCNQ2 enhance;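 active = signal rise of at least 3 SD above the untreated control mean, in both duplicate wells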;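 also: counter screen of KCNQ2 potentiator hits so any rise reflects channel-independent effects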
KCNQ1 pot spec: selectivity of KCNQ2 potentiators: effect on human KCNQ1. AID 2283. activation over 3SD threshold, % at 10 µM. hit rate 28% among 1,200. CHO KCNQ1 stable, FluxOR thallium flux fluorescence; beyond 3SD, as % of vehicle-control signal. shares compounds with KCNQ2 enhance;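 active = fluorescence ratio rise of at least 3 SD of vehicle wells above their mean, in both replicate wells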;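 also: 0% = vehicle mean plus 3 SD and 100% = vehicle minus unstimulated blank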
Target sequence (P51787 whole entry, looked up): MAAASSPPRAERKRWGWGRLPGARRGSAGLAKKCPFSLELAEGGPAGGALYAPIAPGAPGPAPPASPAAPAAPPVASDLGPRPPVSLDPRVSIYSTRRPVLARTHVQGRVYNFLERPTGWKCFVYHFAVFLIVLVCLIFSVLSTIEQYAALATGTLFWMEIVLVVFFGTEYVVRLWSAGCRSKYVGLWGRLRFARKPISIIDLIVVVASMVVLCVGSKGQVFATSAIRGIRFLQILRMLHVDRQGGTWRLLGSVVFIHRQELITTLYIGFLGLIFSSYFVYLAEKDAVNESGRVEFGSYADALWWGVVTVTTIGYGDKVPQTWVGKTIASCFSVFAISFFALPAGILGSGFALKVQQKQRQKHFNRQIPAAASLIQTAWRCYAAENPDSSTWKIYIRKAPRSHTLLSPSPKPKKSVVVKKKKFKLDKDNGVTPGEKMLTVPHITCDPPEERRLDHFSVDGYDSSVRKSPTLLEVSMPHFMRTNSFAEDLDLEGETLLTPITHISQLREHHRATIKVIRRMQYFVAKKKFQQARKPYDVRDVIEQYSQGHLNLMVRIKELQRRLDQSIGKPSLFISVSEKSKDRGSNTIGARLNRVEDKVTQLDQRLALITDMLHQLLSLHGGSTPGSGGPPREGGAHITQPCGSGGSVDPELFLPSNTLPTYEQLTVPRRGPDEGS
KCNQ2 pot confirm: confirmation of rat KCNQ2 potassium channel potentiators; shares compounds with KCNQ2 enhance; CHO-KCNQ2 cells, FluxOR thallium flux fluorescence; potentiation, less the hit threshold, % at 10 µM; hit rate 68% among 1,200; AID 2287;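 active = fluorescence ratio rising 3 SD or more over the vehicle control mean in both replicates, plus primary screen hit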;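 also: peak minus minimum thallium fluorescence divided by baseline after K/Tl stimulus; 0% = vehicle mean plus 3 SD and 100% = vehicle minus unstimulated blank difference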
Kir21 spec: mouse Kir2.1 off-target activity of KCNQ2 potentiators. shares compounds with KCNQ2 enhance. HEK293 Kir2.1, FluxOR thallium flux fluorescence. activity over 3SD threshold, % at 10 µM. hit rate 2% among 1,200. AID 2345;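 active = fluorescence ratio rise of at least 3 SD above the vehicle-control mean, seen in both replicates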;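 also: 0% = vehicle mean plus 3 SD and 100% = vehicle minus no-stimulus blank window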
KCNQ2 W236L pot: potentiates the retigabine-insensitive rat KCNQ2 W236L mutant channel | shares compounds with KCNQ2 enhance | AID 2558 | hit rate 10% among 940 | current increase over 3SD of negative controls (%), stronger effect = higher value, % at 25 µM | CHO KCNQ2-W236L, automated patch clamp current;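 active = current increase at least 3 SD of the untreated controls above them in both duplicate recordings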
Numbers without * were called inactive; i = inactive; nt = no result shown.

SMILES	KCNQ2 inh	KCNQ2 enhance	Kir21 conf inh	HEK293 ctr	others
Cn1c(=S)[nH]c2scc(-c3cccs3)c2c1=O	i	19*	i	465%*	CHO-K1 Tl ctr=119*;KCNQ1 pot spec=-12;KCNQ2 pot confirm=88*;Kir21 spec=-2;KCNQ2 W236L pot=i
Cc1occc1-c1nnc(SCC(=O)Nc2c(F)cccc2F)n1C	i	0.31	nt	nt
Cc1nn(-c2ccccc2)c(C)c1NC(=O)COC(=O)Cc1cccc(C(F)(F)F)c1	i	0.6	nt	nt
O=C(O)C1C2CCC(C2)C1C(=O)N1CCCC1 (configuration not stated)	i	nt	nt	nt
OCCOCCn1c(C2CCCN2c2nc(-c3ccc(F)cc3)cs2)nc2cc(Cl)c(Cl)cc21 (configuration not stated)	i	nt	nt	nt
Cc1ccccc1OCCSc1nnc(C)n1-c1ccccc1	i	nt	46%*	i
Cc1cc(C(=O)OCC(=O)Nc2ccc(F)cc2)c(C)o1	i	5.7*	i	i	CHO-K1 Tl ctr=74*;KCNQ1 pot spec=-10;KCNQ2 pot confirm=-3;Kir21 spec=-34;KCNQ2 W236L pot=i
C/C(Cn1cnc([N+](=O)[O-])n1)=N/NC(=O)COc1c(Cl)cc(Cl)cc1Cl	i	nt	nt	nt
Cc1ccc(S(=O)(=O)O/N=C2\CCCc3ccccc32)cc1	i	1.5	nt	nt
CCc1cccc(CC)c1NC(=O)CSc1nnc(C2CC2)n1C	i	0.08	nt	nt
Cc1ccc(CC(=O)O/N=C(\N)Cc2ccc([N+](=O)[O-])cc2)cc1	i	nt	nt	nt
Cc1sc2ncnc(SCC(=O)N3CCCC(C(F)(F)F)C3)c2c1C (configuration not stated)	i	nt	nt	nt
NCC(O)COCCC12CC3CC(CC(C3)C1)C2 (configuration not stated)	i	nt	nt	nt
COc1ccc(CN2CCN(C3CCC3)CC2CCO)c(F)c1 (configuration not stated)	i	13*	i	i	CHO-K1 Tl ctr=-13;KCNQ1 pot spec=-18;KCNQ2 pot confirm=-8;Kir21 spec=-27
COc1ccc(Nc2nc(N3CCCCC3)c3ccccc3n2)cc1	i	nt	nt	nt
O=C(c1ccco1)C(O)c1ccco1 (configuration not stated)	i	0.11	nt	nt
N/C(=N\OS(=O)(=O)c1ccc(Br)cc1)c1ccncc1	i	5.6*	i	i	CHO-K1 Tl ctr=24*;KCNQ1 pot spec=-16;KCNQ2 pot confirm=-5;Kir21 spec=-47
COc1ccc(CCN2CCC(Nc3nc4ccccc4n3Cc3ccc(F)cc3)CC2)cc1	i	nt	i	i
COCCn1c(-c2ccc(OC)cc2)cnc1N	i	nt	nt	nt
COC(=O)CSc1nc2cc(OC)ccc2cc1C#N	i	0.06	nt	nt
COc1ccc(C[C@H]2CN3C(=NC[C@@H]3Cc3ccccc3)N2C[C@H](C)NC(=O)CCC2CCCCC2)cc1	i	nt	38%*	i
CSc1nc2sc3c(c2c(=S)[nH]1)CC(C)(C)OC3	i	15*	i	401%*	CHO-K1 Tl ctr=-15;KCNQ1 pot spec=-4;KCNQ2 pot confirm=82*;Kir21 spec=-3;KCNQ2 W236L pot=i
CC1(C)CCc2cc(-c3ccn(S(=O)(=O)c4ccccc4Cl)n3)ccc2O1	i	19*	i	i	CHO-K1 Tl ctr=4.6*;KCNQ1 pot spec=-9;KCNQ2 pot confirm=39*;Kir21 spec=-28;KCNQ2 W236L pot=3.0%*
Cn1ccnc1Sc1ccccc1[N+](=O)[O-]	i	nt	nt	nt
CCOc1cc(CNCCO)cc(Br)c1OCc1ccccc1Cl	-7.4*	-7.4	i	i
SMILES	KCNQ2 inh	KCNQ2 enhance	Kir21 conf inh	HEK293 ctr	others
CCOC(=O)C1=NN(c2ccccc2)C2=NC(C)=C(C(=O)OC)C(c3cccs3)N12 (configuration not stated)	i	nt	nt	nt
CCN1/C(=C/c2ccc3cc(C)ccc3[n+]2CC)Sc2ccccc21	i	nt	nt	nt
CCC(C)NCCOCCOc1ccccc1-c1ccccc1 (configuration not stated)	i	nt	44%*	i
Cc1cc(C)cc(OCC(=O)Nc2ccc3c(c2)C(=O)c2ccccc2C3=O)c1	i	nt	nt	nt
Cc1ccc(NC(=O)CN(C)C(=O)c2ccccc2OCc2c(C)noc2C)cc1	i	nt	nt	nt
CC(C)(C)c1ccc(/C=C2/SC(N3CCCC3)=NC2=O)cc1	i	6.9*	i	i	CHO-K1 Tl ctr=4.3*;KCNQ1 pot spec=-9;KCNQ2 pot confirm=12*;Kir21 spec=-14;KCNQ2 W236L pot=0.6%*
CCOC(=O)NC(=S)Nc1ccc(C(C)(C)C)cc1	i	10*	i	i	CHO-K1 Tl ctr=-11;KCNQ1 pot spec=-13;KCNQ2 pot confirm=26*;Kir21 spec=-37;KCNQ2 W236L pot=i
Cc1ccccc1NC(=O)C(C)OC(=O)CNS(=O)(=O)c1ccc(C#N)cc1 (configuration not stated)	i	nt	nt	nt
Cc1ccc(NC(=O)NCCCc2ccccc2)cc1	i	6.3*	i	i	CHO-K1 Tl ctr=5.9*;KCNQ1 pot spec=71*;KCNQ2 pot confirm=-3;Kir21 spec=-36;KCNQ2 W236L pot=i
Nc1[nH]nc2ncc3cc4ccccc4nc3c12	i	nt	nt	nt
Oc1ccc(COCc2ccccc2)c2cccnc12	i	5.9*	i	i	CHO-K1 Tl ctr=15*;KCNQ1 pot spec=-13;KCNQ2 pot confirm=1.0*;Kir21 spec=-46;KCNQ2 W236L pot=i
COc1ccccc1CCNC(=O)COc1cccc2c1OC(C)(C)C2	i	nt	50%*	62%*
Cc1ccc(S(=O)(=O)NC2c3cccc4cccc(c34)C2Sc2nncn2C)cc1 (configuration not stated)	i	1.5	nt	nt
COc1ccccc1OCCCCOc1ccccc1C(C)=O	i	0.77	nt	nt
COC(=O)c1sccc1NC(=O)c1cc(-c2cccc(C)c2)nc2ccccc12	i	nt	nt	nt
COc1ccc(C(C)C)cc1S(=O)(=O)N1CCC(C(=O)NCC2CCCO2)CC1 (configuration not stated)	i	0.57	nt	nt
CN(C)CCNC(=O)c1onc(CSc2nc3ccccc3[nH]2)c1C(=O)NCCN(C)C	i	nt	nt	nt
Fc1cccc2sc(Nc3nc4cc5c(cc4s3)OCCO5)nc12	i	3.5	nt	nt
Cc1ccccc1OCCNc1cc(N2CCNCC2)ccc1[N+](=O)[O-]	i	nt	36%*	i
O=C(COc1ccccc1)NCC(=O)Nc1cccc(S(=O)(=O)NC2=NCCC2)c1	i	nt	nt	nt
COCCCn1c(SCC(=O)NC(C)(C)C)nnc1-c1cccs1	i	0.45	nt	nt
CC(C)(c1ccccc1)c1ccc(OCCCN2CCNCC2)cc1	i	2	50%*	i
CCOC(=O)c1cc(C(C)(C)C)oc1CN	i	0.39	nt	nt
CC(Oc1ccccc1Cl)C(=O)Nc1ccccc1C(=O)N1CCOCC1 (configuration not stated)	i	nt	nt	nt
CC1=C(C(=O)OCC2CCCCC2)C(c2ccc(O)cc2)NC(=O)N1 (configuration not stated)	i	1.7	nt	nt
SMILES	KCNQ2 inh	KCNQ2 enhance	Kir21 conf inh	HEK293 ctr	others
COc1ccc(CNCC(O)COc2ccc(C(C)(C)c3ccccc3)cc2)cc1 (configuration not stated)	i	nt	41%*	65%*
COc1ccc(Sc2ccccc2CN(C)C)cc1OC	i	0.47	nt	nt
CC(C)NC(=O)CSc1nc2ccccc2n1CC(=O)N(C(C)C)C(C)C	i	0.34	nt	nt
O=C(Cn1ncc2c(=O)oc3ccccc3c21)NCC1CCCO1 (configuration not stated)	i	1.5	nt	nt
O=C(Nc1cccc(N2C(=O)C=CC2=O)c1)c1cccs1	i	nt	72%*	i
O=c1[nH]c(C(Cl)(Cl)Cl)nc2ccc3ccccc3c12	i	6.6*	i	174%*	CHO-K1 Tl ctr=-18;KCNQ1 pot spec=38*;KCNQ2 pot confirm=5.6*;Kir21 spec=-19;KCNQ2 W236L pot=i
O=C(c1ccc(Cl)c(Cl)c1)N1CCC(=O)N(C(CO)Cc2ccccc2)CC1 (configuration not stated)	i	1.1	nt	nt
